What all share (experiment): yeast three-hybrid, YBZ-1, SC-Leu-His + 0.5 mM 3-AT, 4 days
Details in all cases: tags: N-Gal4 AD-HA kept; label: inside an RPR1-promoter hybrid RNA with tandem MS2 sites; ssRNA

The target in one experiment is PUM1 PUF domain R8-RGR (Homo sapiens, UniProt Q14671 828-1176, N1122R;Y1123G;Q1126R). In outline: (§1)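 Matching RNA elements and Pumilio-1 PUF domain libraries, randomized at the three base-contacting residues of every repeat, were co-expressed from a centromeric plasmid in strain YBZ-1 (LexA–MS2 coat fusion, HIS3 reporter). The repeat regions were PCR-amplified and Illumina-sequenced from cells grown four days on SC-Leu (input) or SC-Leu-His + 0.5 mM 3-AT (selection). The interaction score is the log change in variant frequency from input to selection. It is computed in log2, with a pseudocount of 1 for absent variants.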
PUM1 PUF domain R8-RGR, sequence (Q14671 828-1176 N1122R/Y1123G/Q1126R): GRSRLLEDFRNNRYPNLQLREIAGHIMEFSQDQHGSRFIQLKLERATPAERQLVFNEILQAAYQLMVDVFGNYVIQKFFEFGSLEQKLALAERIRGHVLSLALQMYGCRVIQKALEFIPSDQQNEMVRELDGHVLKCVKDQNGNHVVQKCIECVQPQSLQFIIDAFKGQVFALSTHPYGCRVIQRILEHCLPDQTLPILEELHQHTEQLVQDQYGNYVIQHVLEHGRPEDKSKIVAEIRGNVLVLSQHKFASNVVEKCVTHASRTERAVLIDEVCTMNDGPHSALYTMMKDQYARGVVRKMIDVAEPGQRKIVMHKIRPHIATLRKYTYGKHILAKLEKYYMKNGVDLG

The target in another experiment is PUM1 PUF domain R5-RQC (Homo sapiens, UniProt Q14671 828-1176, C1007R;R1008Q;Q1011C). Put shortly: as §1
PUM1 PUF domain R5-RQC, sequence (Q14671 828-1176 C1007R/R1008Q/Q1011C): as the sequence (Q14671 828-1176 N1122R/Y1123G/Q1126R) above, with C180R, R181Q, Q184C, R295N, G296Y, R299Q counted along it
A further experiment deals with PUM1 PUF domain R4-CRS (Homo sapiens, UniProt Q14671 828-1176, N971C;H972R;Q975S). In outline: as §1
PUM1 PUF domain R4-CRS, sequence (Q14671 828-1176 N971C/H972R/Q975S): as the sequence (Q14671 828-1176 N1122R/Y1123G/Q1126R) above, with N144C, H145R, Q148S, R295N, G296Y, R299Q counted along it
The target of a further experiment is PUM1 PUF domain R5-CTR (Homo sapiens, UniProt Q14671 828-1176, R1008T;Q1011R). In outline: as §1
PUM1 PUF domain R5-CTR, sequence (Q14671 828-1176 R1008T/Q1011R): as the sequence (Q14671 828-1176 N1122R/Y1123G/Q1126R) above, with R181T, Q184R, R295N, G296Y, R299Q counted along it
The target in the next experiment is PUM1 PUF domain R5-RFD (Homo sapiens, UniProt Q14671 828-1176, C1007R;R1008F;Q1011D). Put shortly:
as §1

A further experiment deals with PUM1 PUF domain R3-TRF (Homo sapiens, UniProt Q14671 828-1176, C935T;Q939F). Put shortly:
as §1

Another experiment deals with PUM1 PUF domain R3-GPT (Homo sapiens, UniProt Q14671 828-1176, C935G;R936P;Q939T). In outline:
as §1

The next experiment addresses PUM1 PUF domain R3-IYL (Homo sapiens, UniProt Q14671 828-1176, C935I;R936Y;Q939L). Put shortly: as §1
For the next experiment, the target named is PUM1 PUF domain R4-SML (Homo sapiens, UniProt Q14671 828-1176, N971S;H972M;Q975L). Put shortly: as §1
For another experiment, the target named is PUM1 PUF domain R5-EFR (Homo sapiens, UniProt Q14671 828-1176, C1007E;R1008F;Q1011R). In outline: as §1
Another experiment addresses PUM1 PUF domain R3-LWT (Homo sapiens, UniProt Q14671 828-1176, C935L;R936W;Q939T). In outline:
as §1

The target in another experiment is PUM1 PUF domain R1-SLR (Homo sapiens, UniProt Q14671 828-1176, R864L;Q867R). Put shortly: as §1
Another experiment addresses PUM1 PUF domain R5-DRQ (Homo sapiens, UniProt Q14671 828-1176, C1007D). In outline: as §1
The target in a further experiment is PUM1 PUF domain R5-KRP (Homo sapiens, UniProt Q14671 828-1176, C1007K;Q1011P). Put shortly: as §1
PUM1 PUF domain R5-KRP, sequence (Q14671 828-1176 C1007K/Q1011P): as the sequence (Q14671 828-1176 N1122R/Y1123G/Q1126R) above, with C180K, Q184P, R295N, G296Y, R299Q counted along it
The next experiment has as its target PUM1 PUF domain R7-KRG (Homo sapiens, UniProt Q14671 828-1176, S1079K;N1080R;E1083G). Put shortly:
as §1

A further experiment addresses PUM1 PUF domain R5-DHW (Homo sapiens, UniProt Q14671 828-1176, C1007D;R1008H;Q1011W). In outline:
as §1

A further experiment concerns the target PUM1 PUF domain R3-EWE (Homo sapiens, UniProt Q14671 828-1176, C935E;R936W;Q939E). Put shortly: as §1
A further experiment deals with PUM1 PUF domain R7-TVG (Homo sapiens, UniProt Q14671 828-1176, S1079T;N1080V;E1083G). Put shortly:
as §1

The target in another experiment is PUM1 PUF domain R1-TLF (Homo sapiens, UniProt Q14671 828-1176, S863T;R864L;Q867F). Put shortly:
as §1

A further experiment addresses PUM1 PUF domain R1-RIS (Homo sapiens, UniProt Q14671 828-1176, S863R;R864I;Q867S). In outline:
as §1

In paper PMC8384837, “Expanding the binding specificity for RNA recognition by a PUF domain” one finds binding signal data, which are given here for eleven sequences.

PUM1 PUF domain R5-RFD, sequence (Q14671 828-1176 C1007R/R1008F/Q1011D): as the sequence (Q14671 828-1176 N1122R/Y1123G/Q1126R) above, with C180R, R181F, Q184D, R295N, G296Y, R299Q counted along it
PUM1 PUF domain R5-DRQ, sequence (Q14671 828-1176 C1007D): as the sequence (Q14671 828-1176 N1122R/Y1123G/Q1126R) above, with C180D, R295N, G296Y, R299Q counted along it
PUM1 PUF domain R5-DHW, sequence (Q14671 828-1176 C1007D/R1008H/Q1011W): as the sequence (Q14671 828-1176 N1122R/Y1123G/Q1126R) above, with C180D, R181H, Q184W, R295N, G296Y, R299Q counted along it
PUM1 PUF domain R1-RIS, sequence (Q14671 828-1176 S863R/R864I/Q867S): as the sequence (Q14671 828-1176 N1122R/Y1123G/Q1126R) above, with S36R, R37I, Q40S, R295N, G296Y, R299Q counted along it
PUM1 PUF domain R1-TLF, sequence (Q14671 828-1176 S863T/R864L/Q867F): as the sequence (Q14671 828-1176 N1122R/Y1123G/Q1126R) above, with S36T, R37L, Q40F, R295N, G296Y, R299Q counted along it

As to “GGCUAGAACUAGUGGAUCCCCCGGCGCCCGGCGGCUCGAGCCCGGGUAAGUGUAAAUAGUCUGCAUGCCGCCGGGCGCCAUGCCUGCAGGUCGACUCUAGAAAACAUG”, the binding signal was 1.23 log2 enrichment (interaction score) with PUM1 PUF domain R8-RGR; 1.84 log2 enrichment (interaction score) with PUM1 PUF domain R5-RQC; 2.69 log2 enrichment (interaction score) with PUM1 PUF domain R4-CRS; 1.1 log2 enrichment (interaction score) in the experiment with PUM1 PUF domain R5-CTR; 2.18 log2 enrichment (interaction score) with PUM1 PUF domain R5-RFD; 4.8 log2 enrichment (interaction score) in the experiment with PUM1 PUF domain R3-TRF. Besides, the binding signal is 2.91 log2 enrichment (interaction score) with PUM1 PUF domain R3-GPT; 4.44 log2 enrichment (interaction score) in the experiment with PUM1 PUF domain R3-IYL; 3.12 log2 enrichment (interaction score) with PUM1 PUF domain R4-SML; 3.42 log2 enrichment (interaction score) with PUM1 PUF domain R5-EFR; 3.77 log2 enrichment (interaction score) in the experiment with PUM1 PUF domain R3-LWT.

On to “GGCUAGAACUAGUGGAUCCCCCGGCGCCCGGCGGCUCGAGCCCGGGUAAGUGUAAAUCGUCUGCAUGCCGCCGGGCGCCAUGCCUGCAGGUCGACUCUAGAAAACAUG”, for which the binding signal with PUM1 PUF domain R1-SLR was 3.37 log2 enrichment (interaction score).

With “GGCUAGAACUAGUGGAUCCCCCGGCGCCCGGCGGCUCGAGCCCGGGUAAGUGUGAAUAGUCUGCAUGCCGCCGGGCGCCAUGCCUGCAGGUCGACUCUAGAAAACAUG”, the binding signal was 3.23 log2 enrichment (interaction score) in the experiment with PUM1 PUF domain R5-DRQ, 0.17 log2 enrichment (interaction score) with PUM1 PUF domain R5-KRP and 2.73 log2 enrichment (interaction score) with PUM1 PUF domain R5-RFD.

In the case of “GGCUAGAACUAGUGGAUCCCCCGGCGCCCGGCGGCUCGAGCCCGGGUAAGUCUAAAUAGUCUGCAUGCCGCCGGGCGCCAUGCCUGCAGGUCGACUCUAGAAAACAUG”, the binding signal with PUM1 PUF domain R7-KRG is 2.64 log2 enrichment (interaction score).

Take “GGCUAGAACUAGUGGAUCCCCCGGCGCCCGGCGGCUCGAGCCCGGGUAAGUGUCAAUAGUCUGCAUGCCGCCGGGCGCCAUGCCUGCAGGUCGACUCUAGAAAACAUG”: the binding signal is 3.34 log2 enrichment (interaction score) in the experiment with PUM1 PUF domain R5-DRQ; 4.74 log2 enrichment (interaction score) with PUM1 PUF domain R5-RQC; 2.24 log2 enrichment (interaction score) in the experiment with PUM1 PUF domain R5-KRP; 4.38 log2 enrichment (interaction score) in the experiment with PUM1 PUF domain R5-CTR; 4.17 log2 enrichment (interaction score) with PUM1 PUF domain R5-RFD; 1.31 log2 enrichment (interaction score) with PUM1 PUF domain R5-EFR.

Turning to “GGCUAGAACUAGUGGAUCCCCCGGCGCCCGGCGGCUCGAGCCCGGGUAAGUGUUAAUAGUCUGCAUGCCGCCGGGCGCCAUGCCUGCAGGUCGACUCUAGAAAACAUG”, the binding signal with PUM1 PUF domain R5-RQC is 4.83 log2 enrichment (interaction score); with PUM1 PUF domain R5-DHW it was 3.46 log2 enrichment (interaction score); with PUM1 PUF domain R5-RFD, 4.39 log2 enrichment (interaction score).

On to “GGCUAGAACUAGUGGAUCCCCCGGCGCCCGGCGGCUCGAGCCCGGGUAAGUGUAAGUAGUCUGCAUGCCGCCGGGCGCCAUGCCUGCAGGUCGACUCUAGAAAACAUG”, for which the binding signal in the experiment with PUM1 PUF domain R3-EWE is 4.74 log2 enrichment (interaction score).

As to “GGCUAGAACUAGUGGAUCCCCCGGCGCCCGGCGGCUCGAGCCCGGGUAAGUGUAAUUAGUCUGCAUGCCGCCGGGCGCCAUGCCUGCAGGUCGACUCUAGAAAACAUG”, the binding signal with PUM1 PUF domain R3-TRF was 0.63 log2 enrichment (interaction score); in the experiment with PUM1 PUF domain R3-GPT it was 2.69 log2 enrichment (interaction score); with PUM1 PUF domain R3-LWT, 4.05 log2 enrichment (interaction score); with PUM1 PUF domain R3-EWE, 4.69 log2 enrichment (interaction score).

“GGCUAGAACUAGUGGAUCCCCCGGCGCCCGGCGGCUCGAGCCCGGGUAAGUUUAAAUAGUCUGCAUGCCGCCGGGCGCCAUGCCUGCAGGUCGACUCUAGAAAACAUG”: the binding signal was 2.98 log2 enrichment (interaction score) with PUM1 PUF domain R7-KRG and 4.37 log2 enrichment (interaction score) in the experiment with PUM1 PUF domain R7-TVG.

With “GGCUAGAACUAGUGGAUCCCCCGGCGCCCGGCGGCUCGAGCCCGGGUAAGCGUAAAUAGUCUGCAUGCCGCCGGGCGCCAUGCCUGCAGGUCGACUCUAGAAAACAUG”, the binding signal in the experiment with PUM1 PUF domain R8-RGR is 2.53 log2 enrichment (interaction score).

Regarding “GGCUAGAACUAGUGGAUCCCCCGGCGCCCGGCGGCUCGAGCCCGGGUAAGUGUAAAUUGUCUGCAUGCCGCCGGGCGCCAUGCCUGCAGGUCGACUCUAGAAAACAUG”, the binding signal is 4.45 log2 enrichment (interaction score) with PUM1 PUF domain R1-TLF, 3.81 log2 enrichment (interaction score) with PUM1 PUF domain R1-RIS and 0.57 log2 enrichment (interaction score) with PUM1 PUF domain R1-SLR.
